Data as given in PMC7862700, “An all-to-all approach to the identification of sequence-specific readers for epigenetic DNA modifications on cytosine”.

What was measured:
Test in all cases: DAPPL (digital affinity profiling via proximity ligation, sequencing); 10 mM Tris-HCl pH 7.5, 50 mM NaCl, 1 mM DTT, 4% glycerol, room temperature, 30 min; GST-TFs on glutathione beads, 16-mer random dsDNA library, 0.1% formaldehyde crosslink after washing; high values mean tight binding
Details in all cases: protein: recombinant; tags: N-terminal GST; dsDNA, one strand shown
[1] = target: T1, ERF (Homo sapiens, UniProt P50548 1-548)
T1 sequence: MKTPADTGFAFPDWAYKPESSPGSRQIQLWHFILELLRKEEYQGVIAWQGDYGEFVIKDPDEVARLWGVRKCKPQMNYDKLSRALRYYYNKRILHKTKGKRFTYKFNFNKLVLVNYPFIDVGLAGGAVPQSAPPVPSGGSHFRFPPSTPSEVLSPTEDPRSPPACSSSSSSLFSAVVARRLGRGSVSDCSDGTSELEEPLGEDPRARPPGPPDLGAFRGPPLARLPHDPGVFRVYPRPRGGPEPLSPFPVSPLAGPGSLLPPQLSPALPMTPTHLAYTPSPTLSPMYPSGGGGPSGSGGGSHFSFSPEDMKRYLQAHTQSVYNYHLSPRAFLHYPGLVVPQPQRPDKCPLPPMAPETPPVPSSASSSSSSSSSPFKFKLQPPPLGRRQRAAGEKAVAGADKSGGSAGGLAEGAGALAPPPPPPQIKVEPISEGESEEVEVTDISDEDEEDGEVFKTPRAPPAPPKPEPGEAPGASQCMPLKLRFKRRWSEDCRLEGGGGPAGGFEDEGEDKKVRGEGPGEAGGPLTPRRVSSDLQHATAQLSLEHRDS
Summary of the method: (§1)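 GST fusions of human transcription factors were expressed in yeast and captured with glutathione beads. Once given DNA barcodes and pooled alongside a tag-only sample, they were incubated for 30 min at room temperature with 200 nmole of a random double-stranded 16-mer DNA library in Tris/NaCl/DTT/glycerol buffer, then washed, crosslinked (0.1% formaldehyde), proximity-ligated, PCR-amplified and sequenced on an Illumina NextSeq500. The binding signal of each hexamer is its read frequency for a factor divided by its frequency for the tag-only sample.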

[2] = target: T2, ETV3L (Homo sapiens, UniProt Q6ZN32 1-361)
T2 sequence: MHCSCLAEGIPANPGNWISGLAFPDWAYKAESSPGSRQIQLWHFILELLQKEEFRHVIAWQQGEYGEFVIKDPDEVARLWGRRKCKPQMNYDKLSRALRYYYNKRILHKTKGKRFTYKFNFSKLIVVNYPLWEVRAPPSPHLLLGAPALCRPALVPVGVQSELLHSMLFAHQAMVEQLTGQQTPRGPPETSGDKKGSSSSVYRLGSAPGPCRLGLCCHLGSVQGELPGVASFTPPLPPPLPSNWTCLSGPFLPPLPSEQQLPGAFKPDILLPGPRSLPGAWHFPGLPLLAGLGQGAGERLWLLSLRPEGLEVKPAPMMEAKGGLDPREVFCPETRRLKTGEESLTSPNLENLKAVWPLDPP
Summary of the method: as §1

[3] = target: T3, ETS2 (Homo sapiens, UniProt P15036 1-469)
T3 sequence: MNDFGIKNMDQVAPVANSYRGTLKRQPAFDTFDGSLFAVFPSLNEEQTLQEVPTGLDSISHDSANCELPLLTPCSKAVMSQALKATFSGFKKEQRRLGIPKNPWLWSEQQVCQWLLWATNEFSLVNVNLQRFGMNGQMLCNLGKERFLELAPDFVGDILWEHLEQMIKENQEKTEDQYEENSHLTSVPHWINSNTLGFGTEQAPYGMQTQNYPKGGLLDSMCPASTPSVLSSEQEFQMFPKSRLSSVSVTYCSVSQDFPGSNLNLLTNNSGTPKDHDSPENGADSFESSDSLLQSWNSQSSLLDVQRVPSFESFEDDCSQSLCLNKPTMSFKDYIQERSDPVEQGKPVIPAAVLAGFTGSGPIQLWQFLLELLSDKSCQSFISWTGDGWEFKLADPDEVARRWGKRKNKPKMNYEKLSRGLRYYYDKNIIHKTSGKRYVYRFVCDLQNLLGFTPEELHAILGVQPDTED
Summary of the method: as §1

[4] = target: T4, ELF5 (Homo sapiens, UniProt Q9UKW6-2 1-255)
T4 sequence: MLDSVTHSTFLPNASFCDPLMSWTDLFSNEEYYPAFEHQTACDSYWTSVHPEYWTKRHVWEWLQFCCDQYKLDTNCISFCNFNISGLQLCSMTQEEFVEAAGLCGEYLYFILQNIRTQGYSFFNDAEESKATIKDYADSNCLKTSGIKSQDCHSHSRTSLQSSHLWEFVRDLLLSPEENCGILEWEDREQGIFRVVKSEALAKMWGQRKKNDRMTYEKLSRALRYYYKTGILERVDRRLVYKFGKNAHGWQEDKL
Summary of the method: as §1

[5] = target: T5, ETV3 (Homo sapiens, UniProt P41162-2 1-143)
T5 sequence: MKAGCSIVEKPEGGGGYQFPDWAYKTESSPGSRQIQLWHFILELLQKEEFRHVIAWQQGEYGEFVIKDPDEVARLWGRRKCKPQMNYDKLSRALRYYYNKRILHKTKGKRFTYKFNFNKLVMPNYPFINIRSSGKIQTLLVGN
Summary of the method: as §1

[6] = target: ETV6 (Homo sapiens, UniProt P41212 1-452)
ETV6, sequence (P41212 whole entry): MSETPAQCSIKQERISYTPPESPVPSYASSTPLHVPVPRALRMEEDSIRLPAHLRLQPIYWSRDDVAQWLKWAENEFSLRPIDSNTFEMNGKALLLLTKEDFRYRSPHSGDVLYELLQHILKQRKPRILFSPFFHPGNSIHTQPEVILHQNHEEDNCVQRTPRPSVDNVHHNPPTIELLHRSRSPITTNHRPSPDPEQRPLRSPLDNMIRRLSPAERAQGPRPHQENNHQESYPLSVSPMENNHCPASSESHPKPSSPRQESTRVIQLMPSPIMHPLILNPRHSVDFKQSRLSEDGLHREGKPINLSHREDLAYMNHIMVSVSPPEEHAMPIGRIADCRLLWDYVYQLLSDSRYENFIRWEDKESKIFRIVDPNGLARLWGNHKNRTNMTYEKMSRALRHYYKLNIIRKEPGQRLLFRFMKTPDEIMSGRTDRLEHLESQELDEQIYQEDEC
Summary of the method: as §1

[7] = target: T6, ETV7 (Homo sapiens, UniProt Q9Y603 1-341)
T6 sequence: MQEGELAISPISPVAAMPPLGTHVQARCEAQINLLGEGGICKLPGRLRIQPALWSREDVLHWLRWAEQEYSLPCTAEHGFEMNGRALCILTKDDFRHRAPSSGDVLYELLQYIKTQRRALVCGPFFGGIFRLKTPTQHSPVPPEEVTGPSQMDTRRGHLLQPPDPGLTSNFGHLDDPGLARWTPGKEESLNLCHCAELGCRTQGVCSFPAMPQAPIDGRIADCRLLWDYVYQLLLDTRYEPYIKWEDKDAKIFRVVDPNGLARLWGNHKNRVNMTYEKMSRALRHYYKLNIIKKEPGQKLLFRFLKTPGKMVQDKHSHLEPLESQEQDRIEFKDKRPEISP
Summary of the method: as §1

[8] = target: T7, SPDEF (Homo sapiens, UniProt O95238 1-335)
T7 sequence: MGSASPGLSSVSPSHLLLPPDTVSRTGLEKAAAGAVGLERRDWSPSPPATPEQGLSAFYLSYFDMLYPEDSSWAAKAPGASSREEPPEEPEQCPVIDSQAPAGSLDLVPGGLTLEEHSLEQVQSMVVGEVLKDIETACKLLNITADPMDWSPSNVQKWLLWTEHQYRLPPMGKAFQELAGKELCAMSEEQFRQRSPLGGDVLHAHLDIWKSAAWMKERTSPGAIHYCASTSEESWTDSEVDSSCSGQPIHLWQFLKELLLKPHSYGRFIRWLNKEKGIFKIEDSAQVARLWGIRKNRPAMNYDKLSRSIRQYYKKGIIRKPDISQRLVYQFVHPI
Summary of the method: as §1

| Sequence | binding signal [1] | binding signal [2] | binding signal [3] | binding signal [4] | binding signal [5] | binding signal [6] | binding signal [7] | binding signal [8] |
| --- | --- | --- | --- | --- | --- | --- | --- | --- |
| AACGCC | 1 fold enrichment (6-mer frequency, TF over GST control) | 1.11 fold enrichment (6-mer frequency, TF over GST control) | 1.06 fold enrichment (6-mer frequency, TF over GST control) | 1.01 fold enrichment (6-mer frequency, TF over GST control) | 1.06 fold enrichment (6-mer frequency, TF over GST control) | 1.19 fold enrichment (6-mer frequency, TF over GST control) | – | – |
| GAACAT | 1.1 fold enrichment (6-mer frequency, TF over GST control) | 1.01 fold enrichment (6-mer frequency, TF over GST control) | 1 fold enrichment (6-mer frequency, TF over GST control) | 1.09 fold enrichment (6-mer frequency, TF over GST control) | 1.08 fold enrichment (6-mer frequency, TF over GST control) | 1.07 fold enrichment (6-mer frequency, TF over GST control) | 1.11 fold enrichment (6-mer frequency, TF over GST control) | – |
| GTCCAC | 1.07 fold enrichment (6-mer frequency, TF over GST control) | 1.12 fold enrichment (6-mer frequency, TF over GST control) | 1.05 fold enrichment (6-mer frequency, TF over GST control) | – | – | 1.03 fold enrichment (6-mer frequency, TF over GST control) | 1.01 fold enrichment (6-mer frequency, TF over GST control) | – |
| CCGAAG | 1.16 fold enrichment (6-mer frequency, TF over GST control) | 1.02 fold enrichment (6-mer frequency, TF over GST control) | 1.08 fold enrichment (6-mer frequency, TF over GST control) | – | 1.02 fold enrichment (6-mer frequency, TF over GST control) | – | – | – |
| TGCGCG | 1.24 fold enrichment (6-mer frequency, TF over GST control) | 1.02 fold enrichment (6-mer frequency, TF over GST control) | – | 1.01 fold enrichment (6-mer frequency, TF over GST control) | 1.03 fold enrichment (6-mer frequency, TF over GST control) | 1.14 fold enrichment (6-mer frequency, TF over GST control) | 1.23 fold enrichment (6-mer frequency, TF over GST control) | – |
| CGATCA | 1.09 fold enrichment (6-mer frequency, TF over GST control) | 1.1 fold enrichment (6-mer frequency, TF over GST control) | 1.19 fold enrichment (6-mer frequency, TF over GST control) | – | 1.1 fold enrichment (6-mer frequency, TF over GST control) | 1.05 fold enrichment (6-mer frequency, TF over GST control) | 1.08 fold enrichment (6-mer frequency, TF over GST control) | – |
| GTATGG | 1.25 fold enrichment (6-mer frequency, TF over GST control) | 1.03 fold enrichment (6-mer frequency, TF over GST control) | 1.01 fold enrichment (6-mer frequency, TF over GST control) | 1.03 fold enrichment (6-mer frequency, TF over GST control) | – | 1.01 fold enrichment (6-mer frequency, TF over GST control) | 1.02 fold enrichment (6-mer frequency, TF over GST control) | – |
| AAGCCC | 1.11 fold enrichment (6-mer frequency, TF over GST control) | 1.07 fold enrichment (6-mer frequency, TF over GST control) | – | 1.02 fold enrichment (6-mer frequency, TF over GST control) | 1.1 fold enrichment (6-mer frequency, TF over GST control) | 1.03 fold enrichment (6-mer frequency, TF over GST control) | 1.01 fold enrichment (6-mer frequency, TF over GST control) | – |
| CACCAA | 1.18 fold enrichment (6-mer frequency, TF over GST control) | 1.06 fold enrichment (6-mer frequency, TF over GST control) | – | 1.03 fold enrichment (6-mer frequency, TF over GST control) | 1.1 fold enrichment (6-mer frequency, TF over GST control) | 1.07 fold enrichment (6-mer frequency, TF over GST control) | – | 1.03 fold enrichment (6-mer frequency, TF over GST control) |
| TCTGGG | 1.16 fold enrichment (6-mer frequency, TF over GST control) | 1.11 fold enrichment (6-mer frequency, TF over GST control) | – | 1.08 fold enrichment (6-mer frequency, TF over GST control) | 1.09 fold enrichment (6-mer frequency, TF over GST control) | 1.14 fold enrichment (6-mer frequency, TF over GST control) | 1.07 fold enrichment (6-mer frequency, TF over GST control) | 1.07 fold enrichment (6-mer frequency, TF over GST control) |
| ACCGAA | 1.09 fold enrichment (6-mer frequency, TF over GST control) | 1.04 fold enrichment (6-mer frequency, TF over GST control) | 1.07 fold enrichment (6-mer frequency, TF over GST control) | – | 1.02 fold enrichment (6-mer frequency, TF over GST control) | 1 fold enrichment (6-mer frequency, TF over GST control) | – | – |
| TAGGTC | 1.01 fold enrichment (6-mer frequency, TF over GST control) | 1.02 fold enrichment (6-mer frequency, TF over GST control) | – | 1.02 fold enrichment (6-mer frequency, TF over GST control) | 1.04 fold enrichment (6-mer frequency, TF over GST control) | – | 1.11 fold enrichment (6-mer frequency, TF over GST control) | 1.05 fold enrichment (6-mer frequency, TF over GST control) |
| GAATCT | 1.17 fold enrichment (6-mer frequency, TF over GST control) | 1.05 fold enrichment (6-mer frequency, TF over GST control) | 1.08 fold enrichment (6-mer frequency, TF over GST control) | 1.07 fold enrichment (6-mer frequency, TF over GST control) | 1.13 fold enrichment (6-mer frequency, TF over GST control) | 1.06 fold enrichment (6-mer frequency, TF over GST control) | 1.03 fold enrichment (6-mer frequency, TF over GST control) | – |
| TAGTAA | 1.09 fold enrichment (6-mer frequency, TF over GST control) | 1.04 fold enrichment (6-mer frequency, TF over GST control) | – | 1.04 fold enrichment (6-mer frequency, TF over GST control) | 1.06 fold enrichment (6-mer frequency, TF over GST control) | 1.07 fold enrichment (6-mer frequency, TF over GST control) | 1.16 fold enrichment (6-mer frequency, TF over GST control) | 1.02 fold enrichment (6-mer frequency, TF over GST control) |
| GCCCCC | 1.24 fold enrichment (6-mer frequency, TF over GST control) | 1.16 fold enrichment (6-mer frequency, TF over GST control) | 1.03 fold enrichment (6-mer frequency, TF over GST control) | 1.04 fold enrichment (6-mer frequency, TF over GST control) | 1.21 fold enrichment (6-mer frequency, TF over GST control) | 1.05 fold enrichment (6-mer frequency, TF over GST control) | – | – |
| TATCAA | 1.08 fold enrichment (6-mer frequency, TF over GST control) | 1.06 fold enrichment (6-mer frequency, TF over GST control) | 1.05 fold enrichment (6-mer frequency, TF over GST control) | – | 1.04 fold enrichment (6-mer frequency, TF over GST control) | – | 1.09 fold enrichment (6-mer frequency, TF over GST control) | – |
